Test results from PMC11574364.

Key:
Experiment in all cases: protein domain microarray probed with biotinylated miRNA; Domain array: 20 mM Tris-HCl pH 7.4, 200 mM KCl, 0.2 mM EDTA, 0.05% NP40, 2 ug/ul heparin, overnight 4 C. ORF array: PBS pH 7.0 with RNase inhibitor, 100 ng RNA; high values mean tight binding
Settings in all cases: ssRNA
[1] = biological target: RBM8A (Homo sapiens, UniProt Q9Y5S9)
[2] = biological target: T1, PGC-1 alpha (Homo sapiens, UniProt Q9UBK2)
T1 sequence: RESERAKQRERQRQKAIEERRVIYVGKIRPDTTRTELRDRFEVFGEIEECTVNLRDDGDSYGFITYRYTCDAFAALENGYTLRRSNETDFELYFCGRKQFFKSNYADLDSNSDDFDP

[3] = biological target: T2, NOVA1(3) (Homo sapiens, UniProt P51513)
T2 sequence: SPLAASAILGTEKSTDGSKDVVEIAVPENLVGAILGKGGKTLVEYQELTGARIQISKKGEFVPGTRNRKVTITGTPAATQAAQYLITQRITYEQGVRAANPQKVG

[4] = biological target: T3, SFRS2 (Homo sapiens, UniProt Q01130)
T3 sequence: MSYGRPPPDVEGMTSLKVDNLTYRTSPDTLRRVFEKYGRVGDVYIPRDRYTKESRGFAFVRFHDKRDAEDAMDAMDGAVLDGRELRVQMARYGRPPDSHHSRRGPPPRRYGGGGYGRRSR

[5] = biological target: T4, STRBP(2) (Homo sapiens, UniProt Q96SI9)
T4 sequence: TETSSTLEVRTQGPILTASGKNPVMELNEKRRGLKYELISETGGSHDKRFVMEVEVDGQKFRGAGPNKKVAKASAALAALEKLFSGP

[6] = biological target: T5, KHDRBS3 (Homo sapiens, UniProt O75525)
T5 sequence: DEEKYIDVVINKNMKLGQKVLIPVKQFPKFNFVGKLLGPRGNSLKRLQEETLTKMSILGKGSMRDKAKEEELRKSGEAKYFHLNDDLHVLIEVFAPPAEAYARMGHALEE

[7] = biological target: T6, PGC-1 beta (Homo sapiens, UniProt Q86YN6)
T6 sequence: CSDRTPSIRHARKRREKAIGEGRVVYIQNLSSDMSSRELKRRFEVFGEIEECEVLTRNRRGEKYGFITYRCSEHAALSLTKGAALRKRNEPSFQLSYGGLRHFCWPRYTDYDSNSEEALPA

[8] = biological target: hnRNP E2(3) (Homo sapiens, UniProt Q15366)
hnRNP E2(3), sequence (Q15366 269-365): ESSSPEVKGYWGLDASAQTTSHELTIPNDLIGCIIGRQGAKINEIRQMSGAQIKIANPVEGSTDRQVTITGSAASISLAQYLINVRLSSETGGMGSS

[9] = biological target: T7, RBM12(1-2) (Homo sapiens, UniProt Q9NTZ6)
T7 sequence: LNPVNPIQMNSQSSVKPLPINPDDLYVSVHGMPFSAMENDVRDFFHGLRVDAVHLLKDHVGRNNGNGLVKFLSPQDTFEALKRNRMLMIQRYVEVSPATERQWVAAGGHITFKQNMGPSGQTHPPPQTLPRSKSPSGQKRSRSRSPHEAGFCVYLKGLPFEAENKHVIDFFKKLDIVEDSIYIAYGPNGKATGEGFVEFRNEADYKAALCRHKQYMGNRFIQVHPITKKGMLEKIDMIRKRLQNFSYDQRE

[10] = biological target: RBMY1F (Homo sapiens, UniProt Q15415)
RBMY1F, sequence (Q15415 1-110): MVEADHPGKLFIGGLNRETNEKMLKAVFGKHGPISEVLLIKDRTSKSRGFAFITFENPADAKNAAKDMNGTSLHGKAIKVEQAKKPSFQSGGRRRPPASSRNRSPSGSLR

[11] = biological target: T8, RBM19(5-6) (Homo sapiens, UniProt Q9Y4C8)
T8 sequence: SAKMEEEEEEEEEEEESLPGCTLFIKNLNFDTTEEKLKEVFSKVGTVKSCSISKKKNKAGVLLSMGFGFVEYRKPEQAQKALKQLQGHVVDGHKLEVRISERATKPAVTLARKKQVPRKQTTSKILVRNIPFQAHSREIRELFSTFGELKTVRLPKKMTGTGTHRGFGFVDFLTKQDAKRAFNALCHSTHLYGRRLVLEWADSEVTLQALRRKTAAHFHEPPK

[12] = biological target: T9, SSB (Homo sapiens, UniProt P05455)
T9 sequence: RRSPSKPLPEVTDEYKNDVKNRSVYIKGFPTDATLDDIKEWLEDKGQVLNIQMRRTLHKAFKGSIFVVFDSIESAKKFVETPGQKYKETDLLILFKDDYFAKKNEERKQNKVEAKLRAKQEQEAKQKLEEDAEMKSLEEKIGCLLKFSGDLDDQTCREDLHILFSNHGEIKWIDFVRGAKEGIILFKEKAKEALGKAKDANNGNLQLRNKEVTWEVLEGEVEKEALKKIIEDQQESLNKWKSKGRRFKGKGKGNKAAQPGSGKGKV

[13] = biological target: SAFB2 (Homo sapiens, UniProt Q14151)
SAFB2, sequence (Q14151 380-500): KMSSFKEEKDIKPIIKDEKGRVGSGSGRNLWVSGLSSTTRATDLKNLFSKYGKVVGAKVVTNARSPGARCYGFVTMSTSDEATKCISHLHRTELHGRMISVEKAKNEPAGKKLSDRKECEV

[14] = biological target: T10, RBM28(3-4) (Homo sapiens, UniProt Q9NW13)
T10 sequence: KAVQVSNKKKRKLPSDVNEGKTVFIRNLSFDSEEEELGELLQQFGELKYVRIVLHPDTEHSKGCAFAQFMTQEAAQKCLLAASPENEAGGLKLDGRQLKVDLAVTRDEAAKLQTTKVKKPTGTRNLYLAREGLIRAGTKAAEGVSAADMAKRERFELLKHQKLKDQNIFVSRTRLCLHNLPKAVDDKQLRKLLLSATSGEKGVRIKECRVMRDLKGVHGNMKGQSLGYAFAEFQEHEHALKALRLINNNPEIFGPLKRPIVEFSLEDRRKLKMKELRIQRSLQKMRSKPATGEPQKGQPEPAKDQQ

[15] = biological target: T11, RBM42 (Homo sapiens, UniProt Q9BTD8)
T11 sequence: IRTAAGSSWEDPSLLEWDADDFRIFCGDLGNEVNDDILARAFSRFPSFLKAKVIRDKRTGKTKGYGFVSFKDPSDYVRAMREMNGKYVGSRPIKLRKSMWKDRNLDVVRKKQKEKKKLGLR

[16] = biological target: T12, RBM48 (Homo sapiens, UniProt Q5RL73)
T12 sequence: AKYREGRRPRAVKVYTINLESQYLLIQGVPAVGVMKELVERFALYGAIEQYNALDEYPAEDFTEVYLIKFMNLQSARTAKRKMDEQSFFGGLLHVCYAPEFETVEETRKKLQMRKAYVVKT

[17] = biological target: T13, Kanadaptin (Homo sapiens, UniProt Q9BWU0)
T13 sequence: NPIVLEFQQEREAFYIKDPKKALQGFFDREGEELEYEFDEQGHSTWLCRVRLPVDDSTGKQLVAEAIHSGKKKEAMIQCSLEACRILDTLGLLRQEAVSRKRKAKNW

[18] = biological target: ROD1(1-2) (Homo sapiens, UniProt O95758)
ROD1(1-2), sequence (O95758 40-280): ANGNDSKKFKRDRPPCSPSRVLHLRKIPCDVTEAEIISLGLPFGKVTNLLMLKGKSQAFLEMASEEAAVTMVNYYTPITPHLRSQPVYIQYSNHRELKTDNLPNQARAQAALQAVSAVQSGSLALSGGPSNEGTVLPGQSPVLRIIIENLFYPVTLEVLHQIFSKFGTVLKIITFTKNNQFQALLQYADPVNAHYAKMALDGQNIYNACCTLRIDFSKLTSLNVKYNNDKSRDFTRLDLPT

[19] = biological target: T14, RBM9 (Homo sapiens, UniProt O43251)
T14 sequence: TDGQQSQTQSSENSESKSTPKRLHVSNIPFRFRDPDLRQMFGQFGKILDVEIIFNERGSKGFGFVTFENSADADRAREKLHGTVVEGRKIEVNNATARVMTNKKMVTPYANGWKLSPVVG

[20] = biological target: T15, NOVA1(1-2) (Homo sapiens, UniProt P51513)
T15 chain: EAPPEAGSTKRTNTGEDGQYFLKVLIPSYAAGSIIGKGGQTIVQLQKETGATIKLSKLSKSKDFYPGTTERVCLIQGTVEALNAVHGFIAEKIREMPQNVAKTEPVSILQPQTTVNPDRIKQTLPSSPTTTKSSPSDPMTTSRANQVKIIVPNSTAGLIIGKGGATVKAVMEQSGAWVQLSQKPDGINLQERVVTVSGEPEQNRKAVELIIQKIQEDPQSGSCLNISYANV

Sequence | binding signal [1] [fluorescence intensity] | binding signal [2] [fluorescence intensity] | binding signal [3] [fluorescence intensity] | binding signal [4] [fluorescence intensity] | binding signal [5] [fluorescence intensity] | binding signal [6] [fluorescence intensity] | binding signal [7] [fluorescence intensity] | binding signal [8] [fluorescence intensity] | binding signal [9] [fluorescence intensity] | binding signal [10] [fluorescence intensity] | binding signal [11] [fluorescence intensity] | binding signal [12] [fluorescence intensity] | binding signal [13] [fluorescence intensity] | binding signal [14] [fluorescence intensity] | binding signal [15] [fluorescence intensity] | binding signal [16] [fluorescence intensity] | binding signal [17] [fluorescence intensity] | binding signal [18] [fluorescence intensity] | binding signal [19] [fluorescence intensity] | binding signal [20] [fluorescence intensity]
UGAGGUAGUAGGUUGUGUGGUU | 492 ± 15.8 | 72.3 ± 6.39 | 202.3 ± 0.523 | 1219 ± 7.53 | 83.8 ± 5.54 | 28.2 ± 0.368 | 385 ± 12.8 | 20.3 ± 0.735 | 1210 ± 36.7 | 1478 ± 10.7 | 318.4 ± 2.5 | 686 ± 34.9 | 826.5 ± 2.57 | 135 ± 19.4 | 613 ± 9.75 | 128 ± 27.9 | 62.8 ± 3.11 | 562 ± 23.1 | 1610 ± 18 | 134 ± 4.86
CAGUGCAAUGAUGAAAGGGCAU | 194 ± 11.7 | 52.5 ± 18.4 | 735.5 ± 6.54 | 1100 ± 38.7 |  | 23.5 ± 3.87 | 78.9 ± 4.49 | 21.9 ± 0.262 | 873 ± 45.6 | 1404 ± 5.42 | 110 ± 1.73 | 324 ± 18.3 | 298 ± 17.8 | 25.9 ± 2.84 | 187 ± 2.13 | 51.01 ± 0.233 |  | 116 ± 66.5 | 1850 ± 25.3 | 260.9 ± 1.94
UGAGGUAGUAGGUUGUAUGGUU | 462 ± 23.2 | 61.6 ± 8.6 | 111 ± 7.91 | 1110 ± 31.5 | 56.6 ± 5.37 | 22.9 ± 1.58 | 260 ± 19.3 | 20.2 ± 0.297 | 1230 ± 64.3 | 1430 ± 254 | 231.1 ± 1.89 | 770 ± 38.1 | 488.9 ± 0.622 | 77 ± 4.09 | 362 ± 5.61 | 94.7 ± 35.8 | 47.3 ± 6.22 | 367 ± 26.4 | 1940 ± 112 | 90.1 ± 7.43
AGAGGUAGUAGGUUGCAUAGUU | 530 ± 30.3 | 50.4 ± 6.92 | 1990 ± 38.5 | 1507 ± 5.18 | 38.5 ± 2.51 | 26.3 ± 5.34 | 196 ± 13.5 | 21.7 ± 1.28 | 1270 ± 68.8 | 2241 ± 17.4 | 122 ± 10.5 | 587.4 ± 5.08 | 328.4 ± 1.94 | 54.1 ± 1.09 | 231 ± 13.5 | 90.1 ± 12.4 | 33.9 ± 1.02 | 339 ± 66.7 | 2720 ± 95.4 | 318 ± 18.7
UGAGGUAGUAGGUUGUAUAGUU | 23.6 ± 8.27 |  | 39 ± 1.15 | 464 ± 35 |  | 21.1 ± 1.79 | 45.6 ± 6.99 | 23.4 ± 0.594 | 321 ± 62.5 | 1000 ± 19 | 39.6 ± 0.516 | 76.1 ± 6.81 | 130 ± 21.8 |  | 57.7 ± 4.36 |  |  | 49.2 ± 4.26 | 693 ± 16.3 | 27.6 ± 0.799
UAGCUUAUCAGACUGAUGUUGA |  |  | 126.9 ± 0.87 | 480 ± 21.9 |  |  |  | 20.9 ± 1.85 | 271 ± 62.1 | 865 ± 36.1 | 23.1 ± 1.03 | 22.6 ± 3.15 | 54.58 ± 0.247 |  | 21 ± 0.962 |  |  |  | 916 ± 20.1 | 
